Assay outcomes: PubChem BioAssay, Buhrlage Lab, Dana-Farber Cancer Institute and Novartis Institutes for BioMedical Research (Cambridge, Mass)
Only some compounds are listed: those with a hit (about 13% of all), similar ones and a draw of the others.
USP10 block – blocks human USP10 ubiquitin-rhodamine cleavage; AID 1645856; purified USP10, Ub-rhodamine fluorescence, 60 min; 47,000 tested, 1.1% active; inhibition, % at 20 µM; Q14694
USP8 inh – human USP8 deubiquitinase inhibition; P40818; purified USP8, Ub-rhodamine cleavage fluorescence, 30 min; 47,000 tested, 4.2% active; inhibition, % at 20 µM
USP28 block – blocks human USP28 ubiquitin-rhodamine cleavage | Q96RU2 | purified USP28, Ub-rhodamine cleavage fluorescence, 30 min | inhibition, % at 25 µM | 47,000 tested, 3% active | AID 1645857
USP17 inh – human USP17-like deubiquitinase inhibition; A8MUK1; purified USP17, Ub-rhodamine cleavage fluorescence, 3 h; inhibition, % at 50 µM; 47,000 tested, 6.5% active; AID 1645855
Target sequence (A8MUK1 whole entry, looked up): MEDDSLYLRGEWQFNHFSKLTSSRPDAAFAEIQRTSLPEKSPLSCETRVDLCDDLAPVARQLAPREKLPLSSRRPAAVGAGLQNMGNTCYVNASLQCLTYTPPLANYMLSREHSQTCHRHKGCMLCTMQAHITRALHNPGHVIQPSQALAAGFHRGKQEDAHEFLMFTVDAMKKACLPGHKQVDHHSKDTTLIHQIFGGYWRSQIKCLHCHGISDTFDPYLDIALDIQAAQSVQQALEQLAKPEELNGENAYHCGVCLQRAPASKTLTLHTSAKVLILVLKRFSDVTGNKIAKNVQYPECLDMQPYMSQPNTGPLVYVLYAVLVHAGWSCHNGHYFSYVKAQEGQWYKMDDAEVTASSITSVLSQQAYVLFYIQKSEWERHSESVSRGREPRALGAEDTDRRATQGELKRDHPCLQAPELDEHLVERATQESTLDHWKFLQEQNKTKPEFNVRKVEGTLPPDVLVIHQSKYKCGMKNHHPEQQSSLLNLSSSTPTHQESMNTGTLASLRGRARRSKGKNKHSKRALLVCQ
USP30 block – inhibitors of human USP30 deubiquitinase | Q70CQ3 | purified USP30, Ub-rhodamine cleavage fluorescence | inhibition, % at 25 µM | 47,000 tested, 5.3% active | AID 1645860
OTUD3 inh – inhibitors of human OTUD3 deubiquitinase; Q5T2D3; purified OTUD3, Ub-rhodamine fluorescence, 2 h; inhibition, % at 25 µM; 47,000 tested, 0.7% active
An asterisk follows results filed as active; . = not tested or not shown. Cut-off read from the data, not from the text of the source: active = inhibition above about 30%; inactive = the rest.

SMILES | USP10 block | USP8 inh | USP28 block | USP17 inh | USP30 block | OTUD3 inh
CCOC(=O)c1c(C)nc2n(Cc3ccccc3)c3ccccc3n12 | 2.3 | 17.5 | 18.1 | 29.6 | 60.5* | 16.4
O=C(CCSc1ccccc1)Nc1ccc(Oc2ccccc2)cc1 | 12.7 | 13.2 | 2.9 | 42.2* | 5.0 | 6.3
O=C(Cn1cc(-c2ccc(F)cc2)oc1=O)N1CCN(c2ccccc2)CC1 | -1.7 | 17.3 | 0.1 | 1.8 | -12.5 | -5.8
Cc1noc(C)c1CC(=O)N1CCC(Nc2cccnc2)C1 (centres undefined) | -2.5 | -55.6 | -25.4 | -17.3 | -86.6 | -21.5
O=C1[C@H]2Cc3c([nH]c4ccccc34)C(c3cccc([N+](=O)[O-])c3)N2C(=O)CN1Cc1ccco1 (some centres undefined) | 7.5 | -14.0 | 1.3 | 40.1* | -2.8 | 0.3
O=C(Nc1cccc(Cl)c1)c1ncn2c1CNS(=O)(=O)c1ccccc1-2 | 37.0* | 22.7 | 66.2* | 33.4* | 36.0* | 11.6
Cc1ccc(-c2ncc(C(=O)Nc3c(F)cccc3F)c(-c3ccncc3)n2)cc1 | -2.6 | 60.6* | -109.2 | -135.3 | -468.5 | -89.9
Cc1ccccc1CC(=O)Nc1nnc(C2CC2)s1 | 0.2 | 0.2 | -2.8 | 41.3* | 1.1 | -3.2
N#Cc1ccc(C(=O)Nc2ccc([C@H]3OCC(=O)N[C@@H]3CO)cc2)cc1 | 1.8 | 3.1 | 0.0 | 32.7* | 34.7* | -7.8
COc1cccc(NC(=O)C(C)n2cnc3nc(N4CCCCC4)ncc3c2=O)c1 (centres undefined) | -0.1 | 17.3 | -0.6 | 2.4 | 4.9 | 5.0
COc1ccc(-c2nc(-c3cn(-c4ccccc4)nn3)no2)c(OC)c1 | 20.4 | 38.3* | 54.3* | 70.5* | 94.1* | 34.5*
O=C(Cn1c(=O)[nH]c2ccccc2c1=O)NCc1ccccc1Cl | 13.8 | 55.4* | 6.4 | 40.0* | 17.4 | 9.2
CCOc1ccc(CNC(=O)C2CCN(c3nc4cccnc4n(CC)c3=O)CC2)cc1 | -1.7 | 1.4 | -0.4 | -3.7 | -11.6 | 5.9
CC1CCCN(S(=O)(=O)c2ccc(-n3cnc(C(=O)NC4CC4)c3)nc2)C1 (centres undefined) | 25.2 | 18.8 | 7.2 | 44.8* | 32.0* | 28.1
CN(c1ccccc1)S(=O)(=O)c1cccc(C(=O)N2CCCCCC2)c1 | -0.2 | -1.8 | . | 2.4 | . | 0.0
Cc1nc(-c2cccc(S(=O)(=O)Nc3ccccc3Cl)c2)no1 | 5.3 | 4.0 | -4.1 | -0.2 | -13.7 | -0.8
CCc1cc(C(=O)NCc2ccccc2OC)nc2ccnn12 | -0.7 | 9.4 | 12.5 | 15.7 | 23.0 | 9.8
O=C(Nc1ccc(N2CCC(n3cccc3)CC2)cc1)c1ccccc1 | 14.6 | 30.5* | -3.3 | -0.3 | 1.8 | -0.6
Cc1cc2c(o1)CCc1sc(N(C)C(=O)Cc3ccccc3F)nc1-2 | 4.9 | -46.3 | 11.9 | 19.7 | 8.2 | 19.2
O=C(OCc1ccc(Br)cc1)c1ccc2ccccc2n1 | 11.6 | 25.9 | 81.6* | 22.2 | 22.9 | 16.4
CCCCc1nc(SCC(=O)N2CCc3ccccc32)c2c(=O)n(C)c(=O)n(C)c2n1 | 1.5 | 9.1 | 1.4 | -1.7 | -54.3 | 0.0
Cc1nn2c(C)c(C(=O)Nc3ccc(F)cc3)nnc2c1-c1ccccc1 | -3.4 | -6.3 | -2.8 | -13.3 | -12.4 | 1.3
Cc1ccc(OCc2nc(CC(=O)N(C)C3CCS(=O)(=O)C3)cs2)cc1 (centres undefined) | -3.8 | -18.6 | -9.5 | -35.9 | -19.7 | -12.5
COc1cccc(-c2nc(Cn3cccc(-c4nc(C)no4)c3=O)no2)c1 | -4.4 | -19.2 | 2.6 | 5.3 | 15.3 | 9.3
Cc1cc(CN2CC[C@H]3[C@H]2CCN3C(=O)c2cnn(C)c2)oc1C | -5.4 | -55.6 | -26.8 | -32.0 | -55.4 | -23.5
SMILES | USP10 block | USP8 inh | USP28 block | USP17 inh | USP30 block | OTUD3 inh
CCC(=O)Nc1ccc(CN(C(=O)c2cccs2)c2ccc(C)cc2)cc1 | 6.5 | 9.9 | 16.5 | 18.0 | 19.6 | 14.5
Cc1cccc(OCC(=O)Nc2ccc3c(c2)CCC(=O)N3Cc2ccccc2)c1 | 11.2 | 20.7 | 15.5 | 16.1 | 31.2* | 11.7
O=C(C[n+]1cc(-c2ccc(F)cc2)n2c1CCC2)c1cccs1 | 0.4 | -31.5 | 0.5 | 0.0 | 8.5 | -0.6
Cc1cccc(NC(=O)CCc2nc(-c3cccnc3)no2)c1 | -1.3 | -5.8 | -17.6 | -8.4 | -12.7 | -2.7
Cc1cc(C(=O)NC2(O)C(=O)c3ccccc3C2=O)n(C)n1 | 37.9* | 81.9* | 22.8 | 94.1* | 35.9* | 11.1
O=C(Cn1c(=O)[nH]c2ccccc2c1=O)NC1CC1 | 0.1 | 0.0 | 6.8 | 0.2 | 6.7 | 7.2
Cc1nc(-n2[nH]c(C)c(CC(=O)N3CCCC3)c2=O)sc1C | 1.8 | -372.9 | -11.2 | -63.2 | -4.6 | 4.2
CS(=O)(=O)N1CC(C(=O)Nc2ccc(F)cc2)Oc2ccccc21 (centres undefined) | 3.7 | 0.0 | 0.7 | -4.0 | -4.0 | -3.8
O=C(NCc1noc(-c2ccccc2)n1)c1ccccc1F | 4.3 | 0.8 | 4.0 | . | -1.0 | 0.4
CC(=O)Nc1ccc(C(=O)N[C@@H]2c3ccccc3[C@@H]3CN(C(C)=O)C[C@H]23)cc1 | 0.2 | -15.8 | -4.6 | 1.3 | -11.0 | -0.6
COc1ccc(N2CCn3c(SCC(=O)Nc4ccccc4)nnc32)cc1 | 4.8 | 14.1 | 5.0 | 26.2 | 42.7* | 1.9
O=C1N[C@@H](Cc2ccccc2)C(=O)N2[C@H]3Nc4ccccc4[C@@]3([C@]34C[C@H]5C(=O)N[C@@H](Cc6ccccc6)C(=O)N5[C@H]3Nc3ccccc34)C[C@@H]12 | 16.2 | 12.2 | 21.8 | 52.9* | 49.5* | 6.5
O=c1cc(-c2ccc(O)c(O)c2)oc2cc(O[C@@H]3O[C@H](CO)[C@@H](O)[C@H](O)[C@H]3O)cc(O)c12 | 52.0* | 26.8 | 89.6* | 83.6* | 91.5* | 97.5*
CSc1ccc(CNCc2c(C(=O)O)n(Cc3ccccc3)c3cc(C)ccc23)cc1 | 20.3 | 24.5 | 43.6* | 23.8 | 58.0* | 14.2
Cc1ccccc1OCC(=O)NCC(c1ccco1)N1CCOCC1 (centres undefined) | -1.4 | -14.5 | -9.3 | -30.3 | -42.7 | -8.8
Cc1cc(C)c(S(=O)(=O)N2CC(c3ccccc3)CC2=O)c(C)c1 (centres undefined) | 4.0 | -3.6 | 2.8 | 1.0 | 5.7 | 5.3
Cc1cccc(CNC(=O)C2(C)Oc3cccnc3N(C)C2=O)c1 (centres undefined) | -1.9 | -4.7 | -3.7 | . | -5.4 | -7.8
CC(C)(C)C(=O)Cn1c(=O)n(CC2CCC(C(=O)NC3CCCC3)CC2)c(=O)c2ccccc21 (centres undefined) | 4.6 | -6.6 | -0.9 | 0.0 | 17.1 | -0.5
N#Cc1ccccc1-c1ccccc1C(=O)NCc1ccccc1F | -0.2 | -8.0 | -0.7 | -6.7 | 0.2 | -4.5
